This is one part of a sample in which hits are shown more often than they occur.
Pf Dd2 growth: Plasmodium falciparum Dd2 growth inhibition | Potency, µM (highest dose often 28.9 µM), most hits filed as inhibitors | actives 4.3% (n = 120,000) | AID 1347417 | P. falciparum Dd2 growth, SYBR Green, 72 h; active means well fitted inhibition curve with a large enough effect; further: nearly all actives have a fitted effect of over 65% in size
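Readout: SYBR Green fluorescence, 485 nm excitation, 535 nm emission, after ~16 h lysis at 37C. Before that, Dd2-infected red cells (2.5% hematocrit) grew 72 h with compound, 29 uM top final concentration.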
Each line names hits and unclear results; the compound was inactive in the other large screens.

COc1ccc(C(=O)N[C@@H]2CCC[C@@H]2C(=O)N2CCN(c3ncccn3)CC2)cn1	none
COc1ccc(NC(=O)NCC2CCN(Cc3ccccc3F)CC2)c(OC)c1	none
Cc1ccc(S(=O)(=O)N2CCN(Cc3cc(=O)n4nc(-c5ccccc5Cl)sc4n3)CC2)cc1	none
Fc1ccccc1-c1noc(NCc2ccccc2)n1	none
CN(CC1CCOC1)S(=O)(=O)c1cccc(F)c1 (stereo not given)	none
Cn1cnc(S(=O)(=O)N2CCCN(C3CCOCC3)CCNC(=O)CC2c2ccccc2)c1 (stereo not given)	none
Cc1noc(-c2cn(C3CCCN(C(=O)c4ccccc4)C3)nn2)n1 (stereo not given)	none
Cc1cc(C)c(CNC(=O)c2cc(Nc3ccccc3)cc3ncn(C)c23)c(=O)[nH]1	none
CCOC(=O)C1(Cc2cccc(C(F)(F)F)c2)CCN(Cc2ccc(COC)o2)CC1	Pf Dd2 growth 8.91µM
CN(c1ccccc1)c1ccc2nnc(-c3cc(C(=O)NC4CCOCC4)ccn3)n2n1	none
Cc1ccc(-n2nc3c(N4CCC(C(=O)NC(C)C)CC4)nnc(C)c3c2C)cc1	none
COc1ccccc1/C=C/CN1CCCC(CCC(=O)Nc2ccccc2F)C1 (stereo not given)	Pf Dd2 growth 8.91µM
CC1Oc2ccc(NC(=O)c3c(F)cccc3F)cc2CN(CCc2ccc(F)cc2)C1=O (stereo not given)	none
Cc1ccc(-c2[nH]c3ccccc3c2SCCNC(=O)c2ccc(S(=O)(=O)N3CCOCC3)cc2)cc1	Pf Dd2 growth 10µM
O=C(c1ccc(Cl)nc1)N1CCn2c(nn(-c3ccc([N+](=O)[O-])cc3)c2=O)C1	none
CN1CCCC2(Cc3ccccc3CN(C(=O)c3ccccc3)C2)C1 (stereo not given)	none
Cc1nn(-c2ccc(C(C)C)cc2)c(C)c1[C@@H]1C=C[C@@H](NCc2cccc(Cl)c2)C1	none
O=C(N[C@H]1CCN2C(=O)N(c3ccc(F)c(Cl)c3)C(=O)[C@@H]2C1)c1cccs1	none
O=C(NCc1nnc2c(-c3nc(C4CC4)no3)cccn12)C1CCCC1	none
CCc1ccc(Nc2sc(C(=O)c3ccc(F)cc3)c(N)c2S(=O)(=O)c2ccccc2)cc1	Pf Dd2 growth 8.9µM
O=C(C1CCC1)N1CCC2(CC1)NCCc1c2[nH]c2ccccc12	none
CC(C)N(C)Cc1nnnn1CC(=O)N1CCCC(OCc2ccccn2)C1 (stereo not given)	none
COC(=O)c1cccc(-c2nc(C3CC(=O)N(c4ccc(F)c(Cl)c4)C3)no2)c1 (stereo not given)	none
CCC1Oc2ccc(NC(=O)Cc3ccc(F)cc3)cc2CN(Cc2ccc(Cl)cc2)C1=O (stereo not given)	none
COCC(=O)N[C@@H]1CN(CC2CC2)CC[C@@H]1c1nc(C)no1	none
c1ccc(-c2ccc3ncc(Nc4ccc5c(c4)OCCO5)n3n2)cc1	none
O=C(Cn1ccc(=O)[nH]c1=O)N1CCC2(CCCN(C3CCCC3)C2=O)C1 (stereo not given)	none
COC[C@@H]1CN(C(=O)c2ccc3ncccc3c2)C[C@H]1c1ccncc1	none
O=C(Nc1cccc(-c2ccc(N3CCOCC3)nn2)c1)Nc1ccccc1C(F)(F)F	none
Cc1ccc(S(=O)(=O)c2cn(C)c3cc(N4CCCCC4)c(F)cc3c2=O)cc1	none
COc1ccc(-c2ccnc3nc(C4CC4)nn23)cc1	none
COc1ccccc1/C=C/CN1CCCC(CNC(=O)COc2ccccc2OC)C1 (stereo not given)	Pf Dd2 growth 7.94µM
Cc1cc(C)cc(NC(=O)N2CCCC2c2nncn2C2CCCC2)c1 (stereo not given)	none
COc1ccc2[nH]c(C[C@@H]3C[C@@H](C(C)C)[C@H](CNC(=O)c4cccnc4)C=C3C)nc2n1	Pf Dd2 growth 11µM
CN(C(=O)C1CCN(c2ncnc3c2nc2n3CCCCC2)CC1)c1ccccc1F	none
CCc1cccc(C)c1Nc1c(-c2cccc(O)c2)nc2cnccn12	Pf Dd2 growth 8.9µM
Cc1nn(-c2ccccn2)c(C)c1[C@@H]1C=C[C@@H](NC(=O)CCC(=O)O)C1	none
CC(=O)NCCC(=O)N1CCCCC1C(=O)Nc1ccc(-n2nc(C)cc2C)cc1 (stereo not given)	none
Cc1nc(C)c(C(=O)N2CC[C@H]3C(=O)NCCCCCCN(Cc4ccncc4)[C@@H]3C2)s1	none
Cc1nn(C)c2nc(-c3ccccn3)nc(NCC(c3ccco3)N(C)C)c12 (stereo not given)	Pf Dd2 growth 8.9µM
Cc1cnc(C(=O)N2CCC(c3nc(CCOc4ccc(F)cc4)no3)C2)cn1 (stereo not given)	none
COCCNc1nc2c(S(=O)(=O)c3ccccc3)nnn2c2ccc(Cl)cc12	none
COc1ccc(-c2c(C)c3ccc(O)c(CN4CCCCC4C)c3oc2=O)cc1OC (stereo not given)	Pf Dd2 growth 11.2µM
COc1ccc(CCC(=O)N2CCn3c(nnc3[C@@H]3C[C@@H](O)CN3C(C)C)C2)cc1	none

Assay outcomes: PubChem, National Center for Advancing Translational Sciences (NCATS)
